According to PubChem BioAssay AID1076 (NMMLSC, 2008):
Active and inactive are the calls of the source.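 The calls were made as follows: active = cell event count below 40, meaning activity score above 60 where score is 100 minus count; inactive = the rest.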

Assay: cytotoxicity in LNCaP prostate cells – cell-based, cell event count, single point, cytotoxicity control for prostate differentiation activator project, confirmation (AID 1076);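 also: counts scatter-gated live cells after medium removal discards detached dead cells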
Conditions: LNCaP cell loss, flow cytometry event count, 4 d, stronger effect = lower value

| Structure (SMILES) | cell event count (at 100 µM) | cell event count (event count, at 10 µM) |
| --- | --- | --- |
| Cc1cccc(-c2nc(CN3CCCC(C(=O)NC4CCCCCC4)C3)c(C)o2)c1 (stereo unspecified) | 17 (inactive) | 222 |
| COc1ccc(-c2noc(CCC(=O)NCCCN3CCC(C)CC3)n2)cc1 | 63 (inactive) | 136 |
| Cc1ccccc1CS(=O)(=O)CCC(=O)NCCCN1CCN(c2ccccc2F)CC1 | 108 (inactive) | 71 |
| Cc1ccc(CN2CCSc3ccc(C(=O)N4CCN(c5ncccn5)CC4)cc32)cc1 | 129 (inactive) | 266 |
| CCOC(=O)N1CCC(NC(=O)c2cc3c(-c4cccc(OC)c4)nn(C)c3s2)CC1 | 142 (inactive) | 300 |
| COc1ccc(Nc2nc(N)nc(CN3CCC(Cc4ccccc4)CC3)n2)cc1 | 6 (active) | 7.5 |
| OCc1nc2ccccc2n1CCCOc1ccccc1 | 178 (inactive) | 156 |
| CCC(=O)N(Cc1ccco1)c1nc(-c2cc(OC)ccc2OC)cs1 | 227 (inactive) | 158 |
| CCN1C(=O)OC2(CCCCC2)C1(C)O (stereo unspecified) | 230 (inactive) | 174 |
| CCN(CC)CCCNC(=O)c1cc(-c2ccc(Cl)c(Cl)c2)on1 | 22 (inactive) | 165 |
| CCCNC(=O)C1CN(S(=O)(=O)c2ccccc2)CCN1S(=O)(=O)c1ccccc1 (stereo unspecified) | 120 (inactive) | 67 |
| Cc1ccccc1-c1nc(CN2CCC(C(=O)N3CCC(C(N)=O)CC3)CC2)c(C)o1 | 150 (inactive) | 83.5 |
| Cn1c(C(=O)NCCCN2CCN(c3ccccc3F)CC2)cc2c(=O)[nH]c3ccccc3c21 | 3 (inactive) | 93 |
| CCOC(=O)N1CCC(NC(=O)c2cc3c(-c4ccc(OC)c(OC)c4)nn(C)c3s2)CC1 | 151 (inactive) | 398 |
| COCCCN(C(=O)Nc1ccccc1)C(C)c1ccncc1 (stereo unspecified) | 238 (inactive) | 387 |
| Cc1oc(-c2ccccc2F)nc1CN1CCC(C(=O)NCc2cccnc2)CC1 | 290 (inactive) | 364 |
| Cc1cc2c(=O)n(CC(=O)N3CCN(c4ccccc4)CC3)cnc2s1 | 184 (inactive) | 170 |
| Cn1c(C(=O)NCCN2CCN(c3ccccc3F)CC2)cc2c(=O)n(C)c3ccccc3c21 | 2 (inactive) | 194 |
| CC1(C)CC(=O)c2cc(OCC(=O)NCCCN3CCN(c4ccccc4F)CC3)ccc2O1 | 11 (inactive) | 141 |
| COc1ccc(-n2cc(-c3ccccc3)c3c(N4CCN(CCO)CC4)ncnc32)cc1 | 12 (inactive) | 174 |
| COCCn1cc(C(=O)N2CCCC(C)C2)c2c3ccccc3n(C)c2c1=O (stereo unspecified) | 180 (inactive) | 176 |

| Structure (SMILES) | cell event count (at 100 µM) | cell event count (event count, at 10 µM) |
| --- | --- | --- |
| CCCS(=O)(=O)N1CCCC(C(=O)NCCCN2CCN(c3ccccc3F)CC2)C1 (stereo unspecified) | 110 (inactive) | 168 |
| CCCCOC(=O)CSc1nc2c(cc1C#N)C(=O)CC(C)(C)C2 | 203 (inactive) | 194 |
| COc1ccc(N2CCN(CCCNC(=O)C3(S(=O)(=O)c4ccc(Cl)cc4)CC3)CC2)cc1 | 93 (inactive) | 136 |
| COc1cc2nc(N3CCN(C(=O)C4COc5ccccc5O4)CC3)nc(N)c2cc1OC (stereo unspecified) | 5 (inactive) | 124 |
| Cc1cc(N2CCN(C)CC2)nc2ccc(NC(=O)c3ccc(Br)o3)cc12 | 4 (inactive) | 96.5 |
| Cc1oc(-c2cccc(Cl)c2)nc1CN1CCCC(C(=O)NCCCN2CCOCC2)C1 (stereo unspecified) | 22 (inactive) | 220 |
| COc1ccccc1N1CCN(Cc2cc(Br)c(O)c3ncccc23)CC1 | 17 (active) | 35.5 |
| CCc1ccc(-c2nc(CN3CCC(C(=O)NCc4ccco4)CC3)c(C)o2)cc1 | 25 (inactive) | 172 |
| C=CCn1c(=N)n(CC(O)COc2ccc(OC)cc2)c2ccccc21 (stereo unspecified) | 37 (inactive) | 126 |
| Cc1noc(/C=C/c2ccco2)c1S(=O)(=O)N1CCC(C(=O)N2CCc3ccccc3C2)CC1 | 174 (inactive) | 197 |
| CCC(CC)C(=O)Nc1cccc(C(=O)NCc2ccco2)c1 | 220 (inactive) | 155 |
| CCCCn1c2c(c3ccccc31)CCc1nonc1-2 | 134 (inactive) | 128 |
| Cc1cccc(OCCn2c(=O)n(C)c3ccccc32)c1 | 15 (inactive) | 136 |
| CC(C)(C)C1CCc2onc(C(=O)Nc3cnn(Cc4ccc(F)cc4)c3)c2C1 (stereo unspecified) | 66 (inactive) | 242 |
| COc1ccc(-c2cc(C(=O)NCc3ccc(Cl)cc3)no2)cc1OC | 172 (inactive) | 255 |
| Cn1c(C(=O)NCCC2=CCCCC2)cc2c(=O)n3ccccc3nc21 | 191 (inactive) | 132 |
| Cc1ccc(-n2nc3cc(Cl)c(NC(=O)c4ccco4)cc3n2)cc1 | 333 (inactive) | 236 |
| Cc1cc(C)n2nnnc2c1C#N | 257 (inactive) | 172 |
| Cc1ccc(C2=Nc3ccccc3NC(C)(c3ccc(C)o3)C2)o1 (stereo unspecified) | 324 (inactive) | 120 |
| Cc1oc(-c2cccc(Cl)c2)nc1CN1CCCC(C(=O)NC(C)c2ccc3c(c2)OCCO3)C1 (stereo unspecified) | 9 (inactive) | 136 |
| COC(=O)c1[nH]c2c(c1C)C(=O)CCC2 | 387 (inactive) | 252 |

| Structure (SMILES) | cell event count (at 100 µM) | cell event count (event count, at 10 µM) |
| --- | --- | --- |
| CCCOc1ccccc1C1CC(=O)Nc2cc3c(cc21)OCO3 (stereo unspecified) | 6 (active) | 56 |
| O=C(CSc1nc2sc3c(c2c(=O)n1-c1ccccc1)CCCC3)NCc1ccco1 | 25 (inactive) | 104 |
| c1ccc(CSc2nnc(-c3cccs3)n2Cc2ccco2)cc1 | 55 (inactive) | 122 |
| COc1ccc2nc(NC(=O)C(NS(=O)(=O)c3cccs3)C(C)C)sc2c1 (stereo unspecified) | 67 (inactive) | 253 |
| CN(C)c1ccc(CNC2CC(C)(C)NC(C)(C)C2)cc1 | 130 (inactive) | 186 |
| CCSc1nnc(Cn2c(=O)sc3ccccc32)n1-c1ccccc1C | 249 (inactive) | 171 |
| Cc1ccc(C)c2[nH]c(=O)c(CN(CCN3CCCC3)C(=O)Nc3cccc(Cl)c3)cc12 | 5 (inactive) | 97 |
| Cn1c(=O)[nH]c(=O)c2c1nc(Br)n2CCCSc1nc2ccccc2o1 | 8 (inactive) | 96 |
| CCOC(=O)c1c(C)n(C)c2ccc(OCC(O)CNC(CC)CO)cc12 (stereo unspecified) | 99 (inactive) | 88.5 |
| CCOc1ccc(-c2cc(C(=O)NCCCN3CCN(CC)CC3)c3ccccc3n2)cc1 | 39 (inactive) | 156 |
| Cc1oc(-c2ccc(Cl)cc2)nc1CN1CCC(C(=O)NCc2cccnc2)CC1 | 20 (inactive) | 125 |
| O=C(CCNC(=O)Cn1ccc2ccccc2c1=O)NCCCN1CCN(c2ccccc2F)CC1 | 112 (inactive) | 126 |
| Cc1nc2nc(C)c(CCC(=O)NCCCN3CCN(c4cccc(Cl)c4)CC3)c(C)n2n1 | 43 (inactive) | 61 |
| CCOC(=O)N1CCN(C(=O)C2CCCN(Cc3nc(-c4ccc(Cl)cc4)oc3C)C2)CC1 (stereo unspecified) | 10 (inactive) | 126 |
| Cc1ccccc1-c1nc(CN2CCC(C(=O)O)CC2)c(C)o1 | 217 (inactive) | 207 |
| Cc1cc(=O)oc(C)c1C(=O)NCCCN1CCN(c2ccccc2F)CC1 | 232 (inactive) | 308 |
| N=c1c(C(=O)NC2CCCC2)cc2c(=O)n3ccccc3nc2n1C1CCCC1 | 12 (active) | 55 |
| O=C(Nc1nc(-c2ccccc2)cs1)C1CCCCN1S(=O)(=O)c1ccccc1 (stereo unspecified) | 234 (inactive) | 210 |
| CCOC(=O)C1=C(C)N=c2s/c(=C\c3ccncc3)c(=O)n2C1c1ccc2c(c1)OCO2 (stereo unspecified) | 17 (inactive) | 272 |
| Cc1nc2ncnn2c(C)c1CCC(=O)NCCCN1CCN(c2cccc(Cl)c2)CC1 | 95 (inactive) | 148 |
| CCOC(=O)C1CCN(c2nc3ccccc3nc2C(C#N)C(=O)OCCOC)CC1 (stereo unspecified) | 17 (inactive) | 108 |

| Structure (SMILES) | cell event count (at 100 µM) | cell event count (event count, at 10 µM) |
| --- | --- | --- |
| c1ccc(OCCCn2nnc(-c3cccnc3)n2)cc1 | 123 (inactive) | 126 |
| O=C(NCCCN1CCN(c2cccc(Cl)c2)CC1)c1nc(-c2ccncc2)no1 | 166 (inactive) | 462 |
| CC(C)n1c(=S)[nH]c2c1c(=O)[nH]c(=O)n2C | 221 (inactive) | 146 |
| CCN(CCNC(=O)C1CCCN(Cc2nc(-c3ccc(OC)cc3)oc2C)C1)c1ccccc1 (stereo unspecified) | 18 (inactive) | 146 |
| CCN1CCCC1CNC(=O)c1cc2c(-c3ccc(Cl)cc3)nn(C)c2s1 (stereo unspecified) | 14 (inactive) | 88.5 |
| Nc1ccc(-n2ccnc2)cc1 | 173 (inactive) | 126 |
| CCOC(=O)C1=C(O)CCn2c1nc1ccccc12 | 206 (inactive) | 257 |
| O=C(CCNC(=O)Cn1ccc2ccccc2c1=O)NCCCN1CCN(c2ccc(F)cc2)CC1 | 156 (inactive) | 91.5 |
| CCc1ccc(-c2nc(CN3CCC(C(=O)NCc4ccccc4OC)CC3)c(C)o2)cc1 | 49 (inactive) | 190 |
| COc1ccc(N2CCN(c3oc(COc4ccccc4Cl)nc3C#N)CC2)cc1 | 214 (inactive) | 172 |
| CCOC(=O)N1CCC(NC(=O)c2cc3c(-c4ccccc4F)nn(C)c3s2)CC1 | 60 (inactive) | 148 |
| COc1ccc(OC)c(N=Cc2c(O)[nH]c3ccccc23)c1 | 207 (inactive) | 112 |
| CCOC(=O)N1CCC(NC(=O)c2cc3c(-c4ccc(Cl)cc4)nn(C)c3s2)CC1 | 342 (inactive) | 118 |
| CCOC(=O)C1CCN(S(=O)(=O)c2ccc(-c3nc4ccccc4s3)s2)CC1 | 70 (inactive) | 136 |
| Cc1cc(=O)n2nc(N3CCCC3C(=O)NCc3ccccn3)sc2n1 (stereo unspecified) | 101 (inactive) | 61 |
| Cc1ccccc1CN1CCN(CC(=O)NCCCN2CCN(c3ccc(F)cc3)CC2)C1=O | 241 (inactive) | 195 |
| CCOC(=O)c1c(-c2ccc(C)o2)csc1NC(=O)CN1CCN(CC)CC1 | 27 (inactive) | 170 |
| O=C(CSc1c[nH]c2ccccc12)N1CCOCC1 | 297 (inactive) | 149 |
| O=C(c1ccc2c(c1)OCCO2)N1CCCCC1 | 65 (inactive) | 81.5 |
| COc1ccc(-c2cc(C(F)(F)F)nc(N3CCN(C)CC3)n2)cc1 | 4 (inactive) | 102 |
